For the assay, the system named is HeLa. Nature of the assay: percent cells in G1/S phase; higher = more G1/S content. The conditions noted are these: 10 µM; 20 h; hit class: G2/M-phase inhibitor. As for the experimental part:
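HTS of 79,827 drug-like compounds at 10 uM. HeLa cells in 384-well plates were treated for 20 h, fixed, stained with Vybrant DyeCycle Green and scanned on an Acumen eX3 cytometer to give per-well cell cycle profiles. Only G2/M hits (>=67% G2/M) are listed.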
With `CN1Cc2c(ccc3c2OCO3)[C@@H]2[C@H]1c1cc3c(cc1C[C@@H]2O)OCO3` [Chelidonine monohydrate (+)], the “percent cells in G1/S phase” value came out at 19.8%.

(Values after the supplement of paper PMC4237247.)
